This assay deals with Streptococcus salivarius. As to the kind of experiment: growth AUC relative to DMSO control (median of replicates) (fraction); higher = more growth (less inhibition), active = hit call of the paper. Conditions: 20 µM; 24 h;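 active = AUC reduced over 20% with Padj below 0.05 in at least 2 of 3 replicates; inactive = otherwise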. The method in brief: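 Three biological replicates, each grown on a separate day, were combined as a median for every value. In each, a gut bacterial monoculture in mGAM started at OD600 0.05 and grew anaerobically at 37 °C with 20 µM compound (1% DMSO), with OD600 read hourly over 24 h. Area under the growth curve was normalised against the plate median of solvent-only wells, or against row and column medians on the industrial chemical plate, after the minimum OD was set to 0.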
As for `CCc1cccc(C)c1N(C(=O)CCl)C(C)COC` (configuration not stated), the “growth AUC” value is 1.05 (inactive).

`COC(=O)COc1ccc(Cl)cc1Cl`: the “growth AUC” value was 0.937 (inactive). Consider `CNC(=O)O/N=C(\SC)C(=O)N(C)C`, for which the “growth AUC” value is 1.02 (inactive).

Regarding `O=C(O)C(F)(F)C(F)(F)C(F)(F)C(F)(F)C(F)(F)C(F)(F)C(F)(F)F`, the “growth AUC” value is 1.01 (inactive). Take `O=C(O)c1ccc(Cl)nc1`: the “growth AUC” value was 0.973 (inactive). As to `CCOP(=S)(OCC)SCCS(=O)(=O)CC`, the “growth AUC” value is 0.994 (inactive). Take `COCc1c(F)c(F)c(COC(=O)C2C(C=C(C)C)C2(C)C)c(F)c1F` (configuration not stated): the “growth AUC” value was 1.06 (inactive). Consider `COP(=S)(OC)Oc1ccc(C#N)cc1`, for which the “growth AUC” value was 0.959 (inactive). As for `CO/N=C(/C(=O)OC)c1ccccc1COc1ccccc1C`, the “growth AUC” value is 0.97 (inactive). Take `O=NN(CCO)CCO`: the “growth AUC” value was 0.986 (inactive).

With `COP1(=S)OCc2ccccc2O1` (configuration not stated), the “growth AUC” value is 1.01 (inactive). Consider `Cc1cnc2c(C(=O)O)c(Cl)ccc2c1`, for which the “growth AUC” value was 0.969 (inactive).

(Values after the supplement of paper PMC12669032.)
